Screening data as filed in PubChem BioAssay.
C diff growth – inhibitors of Clostridium difficile growth; growth activity, negative = inhibition, % at 16 µg/mL (by protocol); Clostridium difficile clinical isolate growth, OD600, 24 h; hits give low values; hit rate 0.25% among 86,000; AID 1259249;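 active = mean growth activity at or below -80% and every replicate also at or below -80%; inconclusive = mean at or below -80% but some replicate above -80%; inactive = mean growth activity above -80%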
Pf Dd2 growth – inhibitors of Plasmodium falciparum Dd2 growth | P. falciparum Dd2 growth, SYBR Green, 72 h; hits give low values | activity change, % at 10 µM | hit rate 2.3% among 94,000 | AID 1159554; in the data active = activity change below about -80%; inconclusive = no clear call, values can overlap the other calls
T cruzi growth-1 – inhibitors of T. cruzi proliferation; T. cruzi beta-gal in NIH3T3, GalScreen luminescence, 90 h; inhibition, % at 8.34 µM; hit rate 5.9% among 77,000; AID 624255;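 active = mean inhibition above about 93%, with at least 55% of replicates each passing it, limit read from the data, passing the limit was not always enough; inconclusive = only one of those two conditions holds; inactive = neither condition holds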
T cruzi growth-2 – blocks T. cruzi growth in NIH3T3 host cells; T. cruzi beta-gal in NIH3T3, GalScreen luminescence, 90 h; AID 651739; hit rate 72% among 5,600; shares compounds with T cruzi growth-1; inhibition, % at 8.35 µM;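 active = mean replicate inhibition above about 95% and at least 55% of replicates individually reaching it, limit read from the data; inconclusive = only one of the two criteria is met; inactive = neither criterion is met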
T cruzi growth-3 – inhibitors of T. cruzi proliferation; shares compounds with T cruzi growth-1; T. cruzi beta-gal in NIH3T3, GalScreen luminescence, 90 h; inhibition, % at 2.09 µM; hit rate 21% among 5,600; AID 651740;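 active = mean inhibition above about 95%, with at least 55% of replicates also reaching it, limit read from the data; inconclusive = meets just one of the two conditions; inactive = meets neither condition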
3T3 cytotox – kills mouse NIH/3T3 fibroblasts; shares compounds with T cruzi growth-1; hit rate 14% among 5,600; cytotoxicity (signal decrease), % at 8.35 µM; NIH/3T3 viability, CellTiter-Glo ATP luminescence, 90 h; AID 651742;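 active = mean signal decrease across replicates above about 35% based on untreated-well scatter, with enough replicates individually passing, limit read from the data; inconclusive = no rule stated though some were filed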
3T3 cytotox 2 – kills mouse NIH/3T3 fibroblasts; shares compounds with T cruzi growth-1; NIH/3T3 viability, CellTiter-Glo ATP luminescence, 90 h; inhibition, % at 24.9 µM; hit rate 56% among 5,600;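 active = mean loss of cell viability signal at or above a set limit, and enough replicates individually reaching it; inconclusive = meets only the mean limit or only the replicate share; inactive = meets neither condition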
Large screens that a line does not name were inactive (follow-up assays come after a bar, where shown). An excerpt weighted towards active compounds, which were near 6.8% of everything screened.

C[C@@H]1CN([C@@H](C)CO)C(=O)c2cccc(NS(=O)(=O)c3cn(C)cn3)c2O[C@H]1CN(C)Cc1ccc(C(=O)O)cc1	none
CN1C[C@@H](O)COC[C@H]2O[C@@H](CC(=O)N3CCN(c4ccccc4)CC3)CC[C@@H]21	none
COc1ccc(CN(C)C[C@H]2OCCCC[C@H](C)Oc3ccc(NC(=O)Nc4ccc5c(c4)OCO5)cc3C(=O)N([C@@H](C)CO)C[C@H]2C)cc1	Pf Dd2 growth inconclusive (no result: C diff growth)
CNC[C@H]1Oc2ccc(NC(=O)C3CC3)cc2CC(=O)N([C@H](C)CO)C[C@H]1C	none
CO[C@@H]1CN(C)C(=O)c2cc(NC(=O)Nc3cccc(Cl)c3)ccc2OC[C@H](C)NC[C@@H]1C	none (no result: C diff growth)
C[C@@H]1CCCCO[C@H](CN(C)C(=O)C2CCCCC2)[C@@H](C)CN([C@H](C)CO)C(=O)c2cc(NC(=O)Nc3cccc4ccccc34)ccc2O1	T cruzi growth-1 inconclusive | T cruzi growth-2 101.6 | T cruzi growth-3 inactive | 3T3 cytotox inactive | 3T3 cytotox 2 inactive
Cc1cccc(-c2ccc([C@@H]3[C@@H](CO)N4CCCCN(Cc5cncnc5)C[C@@H]34)cc2)c1	none
CCNC(=O)[C@@H]1[C@@H](CO)[C@@H]2Cn3c(ccc(C4=CCCC4)c3=O)[C@@H]2N1C(=O)CC1CC1	T cruzi growth-1 inconclusive | T cruzi growth-2 inactive | T cruzi growth-3 inactive | 3T3 cytotox inactive | 3T3 cytotox 2 inactive
C[C@H](CO)N1C[C@H](C)[C@H](CN(C)Cc2ccc(C(F)(F)F)cc2)OCCCC[C@H](C)Oc2ccc(NC(=O)Nc3cccc4ccccc34)cc2C1=O	none
Cc1ccc(S(=O)(=O)N2CC[C@@H]3[C@@H](CO)N(C)c4ccc(-c5cccc(C#N)c5)cc4[C@@H]32)cc1	none
CO[C@H]1CN(C)C(=O)c2ccc(NC(=O)C3CC3)cc2OC[C@@H](C)N(CC2CCOCC2)C[C@H]1C	none
C[C@H]1CN([C@@H](C)CO)C(=O)c2cc(NC(=O)Cc3cn(C)c4ccccc34)ccc2O[C@H]1CN(C)C	none (no result: T cruzi growth-1)
COC(=O)C[C@H]1CC[C@@H]2[C@H](COc3ccc(NC(=O)Nc4ccc(Cl)cc4)cc3C(=O)N2C)O1	none
Cc1noc(C)c1S(=O)(=O)N(C)C[C@H]1OCCCC[C@H](C)Oc2ccc(NC(=O)c3ccccc3)cc2C(=O)N([C@H](C)CO)C[C@H]1C	none
COCC#Cc1ccc([C@@H]2[C@@H](CO)N3CCCCN(S(=O)(=O)c4ccc(OC)cc4)C[C@@H]23)cc1	none
OC[C@H]1Nc2ccc(C#Cc3ccccc3)cc2[C@@H]2[C@H]1CCN2Cc1nccs1	T cruzi growth-1 97.9 | T cruzi growth-2 97.4 | T cruzi growth-3 100.6 | 3T3 cytotox inactive | 3T3 cytotox 2 104.0
CN1c2ccc(-c3cccc(C#N)c3)cc2[C@H]2[C@H](CCN2S(=O)(=O)c2cccc(F)c2)[C@H]1CO	none
O=C(C1CCCC1)N1CCCCN2[C@H](C1)[C@H](c1ccc(C#CC3CC3)cc1)[C@@H]2CO	T cruzi growth-1 113.7 | T cruzi growth-2 98.6 | T cruzi growth-3 inactive | 3T3 cytotox inactive | 3T3 cytotox 2 inactive
C[C@@H]1CN([C@@H](C)CO)S(=O)(=O)c2ccc(-c3ccccc3F)cc2O[C@@H]1CN(C)Cc1cccnc1	T cruzi growth-1 100.6 | T cruzi growth-2 104.9 | T cruzi growth-3 inactive | 3T3 cytotox 68.9 | 3T3 cytotox 2 71.3
CC(C)C#Cc1ccc([C@@H]2[C@@H](C#N)N(C(=O)c3cccc(F)c3)[C@H]2CO)cc1	T cruzi growth-1 96.9 | T cruzi growth-2 103.2 | T cruzi growth-3 inactive | 3T3 cytotox inactive | 3T3 cytotox 2 inactive
O=C(C[C@@H]1CC[C@H](NC(=O)Cc2cccnc2)[C@H](CO)O1)NCc1ccc2c(c1)OCO2	none (no result: C diff growth)
CCNC(=O)Nc1ccc2c(c1)C(=O)N(C)[C@H]1CC[C@H](CC(=O)NCCOC)O[C@H]1CO2	none
CC(C)NC(=O)N1[C@@H]2CN(C(=O)Nc3cccc(Cl)c3)c3ccccc3[C@@H]2[C@@H]1CO	none
C[C@H](CO)N1C[C@H](C)[C@@H](CN(C)Cc2ccncc2)Oc2ccc(NC(=O)CCCN(C)C)cc2CC1=O	none
C[C@@H]1CCCCO[C@@H](CN(C)C(=O)Nc2ccc(C(F)(F)F)cc2)[C@H](C)CN([C@H](C)CO)C(=O)c2cc(NC(=O)Nc3cccc4ccccc34)ccc2O1	T cruzi growth-1 100 | T cruzi growth-2 107 | T cruzi growth-3 102 | 3T3 cytotox inactive | 3T3 cytotox 2 inactive
O=C(Nc1ccc2c(c1)[C@@H]1C[C@@H](CC(=O)N3CCc4ccccc4C3)O[C@H](CO)[C@@H]1O2)NC1CCCC1	none (no result: T cruzi growth-1)
C/C=C/c1ccc([C@H]2[C@@H](CO)N(C(=O)CC)[C@@H]2CNCC2CCCC2)cc1	none (no result: T cruzi growth-1)
C/C=C/c1ccc([C@H]2[C@@H](CO)N(C(C)=O)C23CN(C(=O)c2ccc(F)cc2)C3)cc1	none (no result: T cruzi growth-1)
CCc1cnc(N2[C@H](CO)[C@@H](c3ccc(C#CC(C)C)cc3)[C@@H]2C#N)s1	T cruzi growth-1 98.9 | T cruzi growth-2 100.7 | T cruzi growth-3 104.5 | 3T3 cytotox inactive | 3T3 cytotox 2 52.3
C[C@H](CO)N1C[C@H](C)[C@H](CN(C)C(=O)Cc2ccncc2)Oc2ncc(C#Cc3ccccc3F)cc2C1=O	none
CC(C)NC(=O)Nc1ccc2c(c1)CC(=O)N([C@@H](C)CO)C[C@@H](C)[C@H](CN(C)S(=O)(=O)c1cn(C)cn1)O2	none
O=C(c1ccccc1F)N1CC[C@@H]2[C@H](CO)Nc3ccc(-c4ccccc4)cc3[C@@H]21	none
C[C@@H]1CCCCO[C@H](CN(C)Cc2ccncc2)[C@H](C)CN([C@H](C)CO)C(=O)c2cc(NC(=O)C3CCCCC3)ccc2O1	none (no result: Pf Dd2 growth)
O=C(NCCN1CCCCC1)[C@@H]1N[C@@H]2c3ccc(-c4cccnc4)c(=O)n3C[C@@H]2[C@H]1CO	none (no result: C diff growth, Pf Dd2 growth)
CO[C@H]1CN(C)C(=O)c2ccc(NS(=O)(=O)c3cccc(C)c3)cc2OC[C@H](C)NC[C@@H]1C	none (no result: T cruzi growth-1)
CC(C)C#Cc1ccc2c(c1)O[C@H](CN(C)C(=O)C1CCC1)[C@H](C)CN([C@H](C)CO)S2(=O)=O	none (no result: C diff growth)
O=C(Nc1cccc(F)c1)N[C@@H]1CC[C@H](CCNS(=O)(=O)c2cccc(Cl)c2)O[C@H]1CO	Pf Dd2 growth -88.4, T cruzi growth-1 114.7 (no result: C diff growth) | T cruzi growth-2 inactive | T cruzi growth-3 inactive | 3T3 cytotox inactive | 3T3 cytotox 2 inactive
